Laboratory results published in publication PMC5540273 (PLoS ONE, 2017).
Where “and” joins values, the source holds several entries; their conditions need not be identical. Equal values may be shown once. Read-outs that look alike come from different tables or passages of the source.

Key:
MST1 = tested on: T1, MST1; details: concentration: 1 μM, replicates: in singlicate, n = 1
T1 construct: gene STK4

MST2 = tested on: T2, MST2; details: concentration: 1 μM, replicates: in singlicate; n = 1
T2 construct: gene STK3

MST3 = tested on: T3, MST3; details: concentration: 1 μM, replicates: in singlicate, n = 1
T3 construct: gene STK24

MST4 = details: concentration: 1 μM, replicates: in singlicate, n = 1
MTOR = details: concentration: 1 μM, replicates: in singlicate, n = 1
MUSK = details: concentration: 1 μM, replicates: in singlicate, n = 1
MYLK2 = details: concentration: 1 μM, replicates: in singlicate, n = 1
MYLK4 = details: concentration: 1 μM, replicates: in singlicate, n = 1
MYLK = details: concentration: 1 μM, replicates: in singlicate, n = 1
MYO3A = details: concentration: 1 μM, replicates: in singlicate, n = 1
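Note: KINOMEscan kinase panel screen.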

Row | SMILES | %Inh (MST1) [%] | %Inh (MST2) [%] | %Inh (MST3) [%] | %Inh (MST4) [%] | %Inh (MTOR) [%] | %Inh (MUSK) [%] | %Inh (MYLK2) [%] | %Inh (MYLK4) [%] | %Inh (MYLK) [%] | %Inh (MYO3A) [%] | %Inh (MST1; 1 µM) | %Inh (MST3; 1 µM) | %Inh (MST4; 1 µM) | %Inh (MTOR; 1 µM) | %Inh (MUSK; 1 µM) | %Inh (MYLK2; 1 µM) | %Inh (MYLK4; 1 µM) | %Inh (MYLK; 1 µM) | %Inh (MYO3A; 1 µM)
1 | O=C(Nc1cccc(-c2nn3ncccc3c2-c2ccnc(Nc3cccc(C(F)(F)F)c3)n2)c1)c1c(F)cccc1F [GSK299495] | 9 | 23 | 0 | 0 | 17 | 26 | 0 | 0 | 11 | 41 |  |  |  |  |  |  |  |  | 
2 | O=C1NC(=O)C(N2CCc3ccccc32)=C1c1cccc(Cl)c1 [SB-408010] | 0 | 63 | 4 | 0 | 0 | 0 | 0 | 0 | 8 | 9 |  |  |  |  |  |  |  |  | 
3 | NS(=O)(=O)c1cccc(-c2ccc3nccc(-c4cccc(S(N)(=O)=O)c4)c3c2)c1 [GW867253] | 11 | 0 | 5 | 0 | 32 | 10 | 0 | 2 | 0 | 0 |  |  |  |  |  |  |  |  | 
4 | Cc1nnc(-c2ccc3ncc(-c4ccc(S(C)=O)cc4)n3c2)o1 (stereo not drawn) | 0 | 0 | 14 | 0 | 29 | 0 | 8 | 5 | 18 | 0 |  |  |  |  |  |  |  |  | 
5 | NCCNS(=O)(=O)c1ccc(-c2ccnc3[nH]ccc23)cc1 [GSK977617] |  | 0 |  |  |  |  |  |  |  |  | 26% and 0% | 27% and 17% | 13% and 0% | 29% and 12% | 30% and 35% | 75% and 42% | 99.9% and 99.7% | 74% and 59% | 37% and 16%
6 | CCCCCc1nc2c(N)ncnc2n1CCCCC [SKF-97255] | 0 | 0 | 0 | 0 | 0 | 0 | 6 | 12 | 17 | 1 |  |  |  |  |  |  |  |  | 
7 | Fc1ccc(-c2ncn(CCCN3CCOCC3)c2-c2cccnc2)cc1 [SB-211743] | 12 | 40 | 0 | 0 | 0 | 20 | 1 | 0 | 0 | 0 |  |  |  |  |  |  |  |  | 
8 | Cc1cccc(Cn2ccn3c(=O)cc(N4CCOCC4)nc23)c1 [GSK2297542] | 7 | 0 | 23 | 0 | 17 | 2 | 4 | 6 | 41 | 11 |  |  |  |  |  |  |  |  | 
9 | CCn1cnc2c(N)ncnc21 [GW345098] | 8 | 7 | 20 | 0 | 0 | 2 | 2 | 7 | 29 | 12 |  |  |  |  |  |  |  |  | 
10 | N#Cc1ccc(-c2cc(-c3c[nH]nc3-c3ccccn3)ccn2)cc1 [GW693028] | 4 | 0 | 0 | 0 | 14 | 0 | 0 | 0 | 8 | 15 |  |  |  |  |  |  |  |  | 
11 | Fc1ccc(-c2nn3c(OCC(F)(F)F)cccc3c2-c2ccncc2)cc1 [GW514784] | 0 | 0 | 12 | 0 | 35 | 0 | 1 | 0 | 15 | 72 |  |  |  |  |  |  |  |  | 
12 | CN(C(=O)c1ccc(-c2cc(-c3c[nH]nc3-c3ccccn3)ccn2)cc1)C1CCOCC1 [GW810083] | 8 | 13 | 34 | 0 | 10 | 0 | 0 | 0 | 0 | 0 |  |  |  |  |  |  |  |  | 
13 | Cn1ccc2ncnc(Oc3ccc(NC(=O)Nc4ccncc4)c(Cl)c3)c21 | 0 | 0 | 0 | 0 | 11 | 0 | 11 | 0 | 0 | 14 |  |  |  |  |  |  |  |  | 
14 | CNc1ncnc2[nH]ncc12 [SKF-18355] | 36 | 0 | 0 | 0 | 17 | 14 | 3 | 5 | 0 | 0 |  |  |  |  |  |  |  |  | 
15 | Cn1cc(-c2ccc3c(c2)CCN3C(=O)Cc2ccccc2Cl)c2c(N)ncnc21 [GSK2608885] | 95.3 | 64 | 30 | 13 | 8 | 29 | 8 | 2 | 12 | 34 |  |  |  |  |  |  |  |  | 
16 | Cl.Nc1ncnc2occ(-c3ccc(NC(=O)Nc4cc(C(F)(F)F)ccc4F)cc3)c12 [SB-707548] | 50 | 26 | 52 | 8 | 16 | 100 | 37 | 26 | 21 | 96.6 |  |  |  |  |  |  |  |  | 
17 | CC(=O)Nc1ccc(COc2ccc(Nc3ccnc4cc(-c5ccccn5)ccc34)cc2)cc1.Cl [GW440148] | 0 | 30 | 22 | 0 | 13 | 8 | 3 | 16 | 13 | 27 |  |  |  |  |  |  |  |  | 

Row | SMILES | %Inh (MST1) [%] | %Inh (MST2) [%] | %Inh (MST3) [%] | %Inh (MST4) [%] | %Inh (MTOR) [%] | %Inh (MUSK) [%] | %Inh (MYLK2) [%] | %Inh (MYLK4) [%] | %Inh (MYLK) [%] | %Inh (MYO3A) [%] | %Inh (MST1; 1 µM) | %Inh (MST3; 1 µM) | %Inh (MST4; 1 µM) | %Inh (MTOR; 1 µM) | %Inh (MUSK; 1 µM) | %Inh (MYLK2; 1 µM) | %Inh (MYLK4; 1 µM) | %Inh (MYLK; 1 µM) | %Inh (MYO3A; 1 µM)
18 | CC(C)Oc1ccc2c(-c3ccnc(Nc4ccc(N5CCN(C)CC5)cc4)n3)cnn2n1 [GW696155] | 0 | 0 | 59 | 16 | 27 | 42 | 61 | 99.6 | 17 | 30 |  |  |  |  |  |  |  |  | 
19 | O=C(NCCNc1ccnc(Nc2ccc(F)cc2)n1)Nc1ccccc1F [GSK1379880] | 0 | 0 | 0 | 0 | 10 | 5 | 1 | 0 | 9 | 0 |  |  |  |  |  |  |  |  | 
20 | O=C(NCCCN1CCOCC1)c1cccc(Nc2nccc(Nc3ccc(Oc4ccccc4)cc3)n2)c1 [GW663929] | 0 | 34 | 14 | 0 | 12 | 2 | 0 | 25 | 0 | 35 |  |  |  |  |  |  |  |  | 
21 | O=C(NOCC1CC1)c1ccc(F)c(F)c1Nc1ccc(I)cc1Cl | 0 | 0 | 4 | 0 | 28 | 0 | 0 | 0 | 0 | 0 |  |  |  |  |  |  |  |  | 
22 | Cl.Cl.Cl.Fc1ccc(-c2ncn(C3CCNCC3)c2-c2ccnc(Nc3ccccc3)n2)cc1 [SB-238039] |  | 0 |  |  |  | 0 |  |  |  |  | 82% and 69% | 12% and 46% | 44% and 0% | 22% and 0% |  | 43% and 30% | 6% and 0% | 0% and 22% | 4% and 10%
23 | Nc1nc(-c2ccc3c(N)n[nH]c3c2)cc(N2CCCC2)n1 [GSK2227430] | 0 | 0 | 0 | 0 | 0 | 0 | 0 | 2 | 9 | 0 |  |  |  |  |  |  |  |  | 
24 | COc1ccc(COc2cc(-n3cnc4ccccc43)sc2C(N)=O)cc1 [GSK1024304] | 0 | 0 | 0 | 0 | 0 | 14 | 0 | 0 | 0 | 0 |  |  |  |  |  |  |  |  | 
25 | CN1c2ccc(CNc3ccc(F)cc3)cc2-c2c(cnn2C)S1(=O)=O | 0 | 0 | 0 | 0 | 24 | 0 | 0 | 0 | 4 | 0 |  |  |  |  |  |  |  |  | 
26 | COC(=O)Nc1nc2cc(Oc3ccc(NC(=O)Nc4cc(F)ccc4F)cc3)ccc2[nH]1.Cl [GW701424] | 0 | 0 | 6 | 0 | 15 | 99.1 | 0 | 0 | 0 | 33 |  |  |  |  |  |  |  |  | 
27 | Cc1c2ccc(N(C)c3ccnc(Nc4cccc(S(N)(=O)=O)c4)n3)cc2nn1Cc1ccccc1.Cl.Cl [GW787226] | 32 | 13 | 0 | 0 | 0 | 33 | 0 | 0 | 0 | 0 |  |  |  |  |  |  |  |  | 
28 | CN(C1=C(c2ccccc2)C(=O)NC1=O)c1ccccc1 [SB-334860] | 0 | 6 | 7 | 0 | 28 | 0 | 11 | 19 | 11 | 33 |  |  |  |  |  |  |  |  | 
29 | COc1ccc(Nc2nccc(N3CCC(NC(=O)Nc4cccc(C(C)=O)c4)C3)n2)cc1 (stereo not drawn) [GSK1379731] | 4 | 0 | 0 | 0 | 16 | 3 | 0 | 0 | 0 | 0 |  |  |  |  |  |  |  |  | 
30 | [2H]C([2H])(c1cccc(C(F)(F)F)c1C)n1ccn2c(=O)nc(N3CCOCC3)cc12 [GSK2336394] | 2 | 0 | 11 | 0 | 18 | 8 | 0 | 0 | 12 | 4 |  |  |  |  |  |  |  |  | 
31 | COc1ccc(CNC(=O)NC2CCN(c3ccnc(Nc4ccc(OC)cc4)n3)C2)cc1 (stereo not drawn) [GSK1379727] | 0 | 0 | 0 | 0 | 13 | 7 | 8 | 0 | 22 | 18 |  |  |  |  |  |  |  |  | 
32 | Nc1nccc(-c2c(-c3ccc(F)cc3)ncn2C2CCN(CC(F)(F)F)CC2)n1 [SB-236560] | 96.9 | 0 | 0 | 0 | 0 | 22 | 0 | 0 | 1 | 0 |  |  |  |  |  |  |  |  | 
33 | N#Cc1c(N2CCOCC2)sc(-c2ccn[nH]2)c1-c1ccc(Cl)cc1 | 21 | 0 | 19 | 0 | 0 | 0 | 8 | 5 | 23 | 3 |  |  |  |  |  |  |  |  | 
